Experiment [1] has as its target ATP-dependent 6-phosphofructokinase (Trypanosoma brucei brucei) (UniProt O15648). Description: qHTS Assay to Find Inhibitors of T. brucei phosphofructokinase: hit validation (AID 492961).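 Further: luminescence reports ADP formed as PFK phosphorylates fructose-6-phosphate with ATP; on the % scale 0 is the no-effect control and ±100 the full control effect.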 The essentials:
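Compounds titrated; %activity normalized to 0x and 1x enzyme controls, curve-fitted. Readout: ADP-Glo luminescence after 45 min room-temperature reaction of 1.25 nM PFK, 0.1 mM ATP, 0.5 mM F6P, pH 8.0.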
(In general: qHTS replaces the single test concentration by a dilution series.)

Experiment [2] deals with Ubiquitin carboxyl-terminal hydrolase 1 (Homo sapiens) (UniProt O94782). Description: Inhibitors of USP1/UAF1: Pilot qHTS (AID 504865).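 Further: rhodamine fluorescence freed from ubiquitin-rhodamine substrate followed over time; top concentration of the series differs between compounds; on the % scale 0 is the no-effect control and ±100 the full control effect; nearly all actives have a fitted effect of over 35% in size.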 The essentials:
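USP1/UAF1 complex at 1 nM preincubated 15 min at room temperature with compound, then Ub-Rho substrate added at 150 nM final. Fluorescence (480/540 nm) read kinetically in 50 mM HEPES pH 7.8, 0.5 mM EDTA, 1 mM TCEP, 0.1 mg/ml BSA, 0.01% Tween-20.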

Experiment [3] concerns the target Luciferin 4-monooxygenase (Photinus pyralis) (UniProt P08659). Description: Biochemical firefly luciferase enzyme assay for NPC (AID 624030).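 Further: purified P. pyralis luciferase at 10 nM with luciferin and ATP substrate; 0% = DMSO and -100% = full luciferase inhibition by PTC124 control; nearly all actives have a fitted effect of over 70% in size.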 The gist of the method: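 Purified P. pyralis luciferase at 10 nM in 50 mM Tris Acetate (final), luminescence read within 5 minutes of enzyme addition to compounds. Activity normalised to PTC124 versus DMSO; concentration-response curves classed by r2, magnitude and activity.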

Experiment [4] in a line: qHTS profiling for inhibitors of Plasmodium falciparum proliferation (AID 504749). Further: potency means the concentration at half of the fitted maximal effect.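 On activity, negative = inhibition: 0% = DMSO vehicle and full inhibition = artemisinin control.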 On all read-outs here: nearly all actives have a fitted effect of over 60% in size. The note with it: P. falciparum in erythrocytes, SYBR Green DNA, 72 h; for activity, negative = inhibition: at 28.7 µM (top of the series). The gist of the method: (§1)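 P. falciparum-infected erythrocytes (0.3% parasitemia, 2.5% hematocrit) incubated with compound 72 h at 37 C, 5% CO2. Parasite DNA detected by SYBR Green after lysis, overnight at room temperature; normalised to 0.29 uM artemisinin and DMSO.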

Experiment [5] concerns ATS189. The description is as above. The note with it: P. falciparum in erythrocytes, SYBR Green DNA, 72 h; series mostly up to 28.7 µM. The essentials: as §1
Experiment [6] has as its system C2A. Described as above. The note with it: P. falciparum in erythrocytes, SYBR Green DNA, 72 h; series mostly up to 28.7 µM. The gist of the method: as §1
The test system of experiment [7] is CP191. The experiment is described as above. The note with it: P. falciparum in erythrocytes, SYBR Green DNA, 72 h; series mostly up to 28.7 µM. The gist of the method: as §1
Experiment [8] concerns CP192. The description is as above. The note with it: P. falciparum in erythrocytes, SYBR Green DNA, 72 h; series mostly up to 28.7 µM. The essentials: as §1
Experiment [9] relates to CP201. Described as above. The note with it: P. falciparum in erythrocytes, SYBR Green DNA, 72 h; series mostly up to 28.7 µM. The gist of the method: as §1
Experiment [10] concerns CP215. The experiment is described as above. The note with it: P. falciparum in erythrocytes, SYBR Green DNA, 72 h; series mostly up to 28.7 µM. The gist of the method:
as §1

In experiment [11] the test system is CP237. Described as above. The note with it: P. falciparum in erythrocytes, SYBR Green DNA, 72 h; series mostly up to 28.7 µM. The essentials:
as §1

In experiment [12] the test system is CP238. The description is as above. The note with it: P. falciparum in erythrocytes, SYBR Green DNA, 72 h; series mostly up to 28.7 µM. The essentials: as §1
The test system of experiment [13] is CP268. Described as above. The note with it: P. falciparum in erythrocytes, SYBR Green DNA, 72 h; series mostly up to 28.7 µM. The essentials: as §1
Experiment [14] relates to CP269. Described as above. The note with it: P. falciparum in erythrocytes, SYBR Green DNA, 72 h; series mostly up to 28.7 µM. The essentials: as §1
The subject of experiment [15] is CP286. The description is as above. The note with it: P. falciparum in erythrocytes, SYBR Green DNA, 72 h; series mostly up to 28.7 µM. The gist of the method:
as §1

For experiment [16], the system named is CP325. Described as above. The note with it: P. falciparum in erythrocytes, SYBR Green DNA, 72 h; series mostly up to 28.7 µM. The essentials: as §1
For experiment [17], the system named is CP329. Described as above. The note with it: P. falciparum in erythrocytes, SYBR Green DNA, 72 h; series mostly up to 28.7 µM. The essentials: as §1
Experiment [18] deals with FAB9. The experiment is described as above. The note with it: P. falciparum in erythrocytes, SYBR Green DNA, 72 h; series mostly up to 28.7 µM. The essentials:
as §1

Experiment [19] concerns JCK. The description is as above. The note with it: P. falciparum in erythrocytes, SYBR Green DNA, 72 h; series mostly up to 28.7 µM. The essentials:
as §1

Experiment [20] deals with PC49. The experiment is described as above. The note with it: P. falciparum in erythrocytes, SYBR Green DNA, 72 h; series mostly up to 28.7 µM. The gist of the method:
as §1

Records with an inconclusive call do not appear. A number with no mark means an inactive call. Activity calls are given as the source filed them. The call rests on the fitted dose curve; in most records, active means well fitted curve in the direction sought with a large enough effect; inconclusive means small, poorly fitted or top-dose-only effect, or another doubt; inactive means no such curve, though single readings can be large; an effect the other way counts as inactive or inconclusive.

Luciferin 4-monooxygenase (Photinus pyralis), sequence (P08659 whole entry, looked up): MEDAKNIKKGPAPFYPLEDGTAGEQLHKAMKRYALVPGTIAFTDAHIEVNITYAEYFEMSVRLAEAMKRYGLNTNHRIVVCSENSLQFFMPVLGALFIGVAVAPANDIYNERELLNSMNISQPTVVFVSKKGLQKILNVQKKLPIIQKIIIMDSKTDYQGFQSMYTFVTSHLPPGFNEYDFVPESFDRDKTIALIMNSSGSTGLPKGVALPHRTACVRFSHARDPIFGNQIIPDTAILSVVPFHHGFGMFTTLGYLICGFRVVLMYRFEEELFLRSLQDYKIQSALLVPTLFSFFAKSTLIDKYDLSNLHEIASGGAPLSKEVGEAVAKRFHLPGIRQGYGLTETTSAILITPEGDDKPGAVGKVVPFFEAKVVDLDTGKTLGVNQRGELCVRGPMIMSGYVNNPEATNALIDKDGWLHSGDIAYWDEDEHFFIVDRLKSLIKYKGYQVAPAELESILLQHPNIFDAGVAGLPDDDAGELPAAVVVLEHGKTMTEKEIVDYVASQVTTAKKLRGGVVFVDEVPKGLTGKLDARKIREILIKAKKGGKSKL
ATP-dependent 6-phosphofructokinase (Trypanosoma brucei brucei), sequence (O15648 whole entry, looked up): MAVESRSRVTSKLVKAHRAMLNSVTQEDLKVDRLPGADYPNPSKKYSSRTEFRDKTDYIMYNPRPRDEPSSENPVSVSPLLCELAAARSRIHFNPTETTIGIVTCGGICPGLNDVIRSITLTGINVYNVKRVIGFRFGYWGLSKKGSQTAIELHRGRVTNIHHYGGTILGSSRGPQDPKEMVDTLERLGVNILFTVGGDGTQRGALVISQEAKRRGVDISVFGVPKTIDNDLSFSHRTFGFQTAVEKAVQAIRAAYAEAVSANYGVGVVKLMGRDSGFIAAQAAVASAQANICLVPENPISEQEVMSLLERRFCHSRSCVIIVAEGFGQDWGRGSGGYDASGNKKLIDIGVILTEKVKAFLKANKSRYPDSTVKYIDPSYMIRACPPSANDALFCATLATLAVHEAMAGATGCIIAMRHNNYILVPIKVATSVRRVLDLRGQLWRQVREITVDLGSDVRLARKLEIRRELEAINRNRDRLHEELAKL
Ubiquitin carboxyl-terminal hydrolase 1 (Homo sapiens), sequence (O94782 whole entry, looked up): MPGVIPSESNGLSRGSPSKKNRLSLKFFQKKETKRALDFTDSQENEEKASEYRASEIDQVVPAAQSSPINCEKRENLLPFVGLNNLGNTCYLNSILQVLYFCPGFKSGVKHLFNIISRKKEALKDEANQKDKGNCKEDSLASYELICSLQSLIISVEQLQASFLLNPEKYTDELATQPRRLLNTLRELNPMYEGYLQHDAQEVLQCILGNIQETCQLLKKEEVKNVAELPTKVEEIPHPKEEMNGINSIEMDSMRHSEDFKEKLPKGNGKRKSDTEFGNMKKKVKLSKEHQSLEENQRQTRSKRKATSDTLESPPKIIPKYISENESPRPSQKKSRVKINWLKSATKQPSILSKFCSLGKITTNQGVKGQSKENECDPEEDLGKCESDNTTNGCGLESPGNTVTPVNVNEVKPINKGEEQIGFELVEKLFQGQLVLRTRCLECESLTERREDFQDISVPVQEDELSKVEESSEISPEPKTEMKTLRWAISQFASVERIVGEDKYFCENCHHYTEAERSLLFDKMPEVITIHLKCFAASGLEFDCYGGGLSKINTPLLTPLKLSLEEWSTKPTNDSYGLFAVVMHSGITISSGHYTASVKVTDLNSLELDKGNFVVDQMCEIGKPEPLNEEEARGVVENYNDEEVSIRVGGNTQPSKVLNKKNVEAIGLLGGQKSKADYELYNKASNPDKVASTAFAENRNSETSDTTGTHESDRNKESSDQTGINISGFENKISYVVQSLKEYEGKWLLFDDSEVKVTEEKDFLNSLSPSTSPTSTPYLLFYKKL

Regarding `CN(C)[C@@H](Cc1ccccc1)c1ccccc1`, the result in experiment [1] was inactive. The Potency entry in experiment [2], in [3], in [5], in experiment [6], in experiment [7] and in experiment [8] was “inactive” throughout. Besides, the Potency result in experiment [9], in experiment [10], in experiment [12], in experiment [13], in [14] and in experiment [15] was “inactive” each time. The Potency result in experiment [16], in [17], in experiment [18], in [19] and in experiment [20] was “inactive” each time. Further, the activity, negative = inhibition in [4] (parasite line A) was 6.12%; in experiment [4] (parasite line B) it was 4.62%. Moreover, in [11], the Potency was 8.91 µM (active).
In the case of `C[C@]12CCC3C(CCC4=C(Cl)C(=O)CC[C@@]43C)C1CCC2O` (stereo partly drawn), in experiment [1], the call was inactive. Besides, the Potency entry in experiment [3], in experiment [5], in [6], in experiment [7], in experiment [8] and in [9] was “inactive” each time. The Potency entry in experiment [10], in [11], in experiment [12], in experiment [13], in experiment [14] and in experiment [15] was “inactive” each time. Moreover, the Potency result in experiment [16], in experiment [17], in experiment [18], in experiment [19] and in [20] was “inactive” throughout. Further, the activity, negative = inhibition in experiment [4] (parasite line A) is -5.63%; in experiment [4] (parasite line B) it was -11.9%.
Take `COC(=O)C1C(OC(=O)c2ccccc2)CC2CCC1N2C` (stereo not drawn): the Potency result in experiment [2], in [3], in experiment [5], in experiment [6], in experiment [7] and in experiment [8] was “inactive” in each case. The Potency entry in [9], in experiment [10], in experiment [11], in experiment [12], in experiment [13] and in experiment [14] was “inactive” each time. Also, the Potency result in experiment [15], in experiment [16], in experiment [17], in [18], in experiment [19] and in experiment [20] was “inactive” in each case. Moreover, the activity, negative = inhibition in [4] (parasite line A) is 9.75%; in experiment [4] (parasite line B), -3.4%.
Take `CCC/C=C/C=C/C(=O)OC1/C(=C/C(=O)OC)CC2CC(C(C)O)OC(=O)CC(O)CC3CC(OC(C)=O)C(C)(C)C(O)(CC4C/C(=C/C(=O)OC)CC(/C=C\C(C)(C)C1(O)O2)O4)O3` (stereo not drawn): the outcome in experiment [1] was inactive. The Potency result in [3] is “inactive”. The Potency in experiment [4] (parasite line A) was 1.58 µM (active); in experiment [4] (parasite line B), 1.78 µM (active); in [5], 891 nM (active); in experiment [6] it was 1.26 µM (active); in experiment [7], 1.12 µM (active); in [10], 1.69 µM (active). Also, the Potency in [11] is 2.82 µM (active); in [12], 1 µM (active); in experiment [13] it was 1.35 µM (active); in experiment [14], 1.51 µM (active); in experiment [15], 2.24 µM (active); in experiment [17], 1.9 µM (active). Moreover, the values for the Potency in experiment [18], in experiment [19] and in experiment [20] were 2.24 µM (active), 3.16 µM (active) and 1.26 µM (active), respectively.

Values taken from PubChem BioAssay (NCATS).
